This is an account of results in PubChem BioAssay AID624405 (Broad Institute, 2012).

Molecules are shown by their SMILES. Out of some 1,900 compounds screened, about 250 (13%) were called active. Roughly 4% stayed inconclusive and do not appear here.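 The calls were made as follows: active = fitted curve reaches 40% rescue activity at or below the top valid dose, in every test run; inconclusive = test runs disagree, some active and some inactive; inactive = every run misses the threshold or moves the wrong way.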 The list is a sample of the results. Measured potencies and affinities stand elsewhere.

A short description of the experiment: suppressors of statin myotoxicity in myotubes, dose response, cell-based, C2C12 myotubes, ATP luminescence, cherry pick (AID 624405).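 Also: myotubes are challenged with simvastatin at 10 µM to lower ATP.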 As to conditions: C2C12 myotubes + simvastatin, 48 h, scaled: DMSO wells 0, geranylgeraniol wells 100; series mostly up to 19.5 µM.
As to `Cc1noc(C)c1S(=O)(=O)Nc1ccc2c(c1)C(=O)N([C@@H](C)CO)C[C@H](C)[C@H](CN(C)S(=O)(=O)c1ccc(Cl)cc1)OCCCC[C@@H](C)O2`, the result was inactive.
The result for `O=C(CN1CCOCC1)N1CCN(c2nnc(-c3ccccc3)c3ccccc23)CC1` reads “inactive”; that for `Nn1c(SCC(=O)Nc2ccc(S(=O)(=O)N3CCCC3)cc2)nnc1C(F)(F)F`, “inactive”; that for `CCn1c(SCC(=O)NCc2cccs2)nnc1-c1ccco1`, “inactive”.
Regarding `CCOC(=O)c1ccn(-c2nc(-c3ccco3)cc(C(F)(F)F)n2)n1`, the outcome was inactive.
Turning to `Cc1occc1-c1nnc(SCC(=O)c2ccc(Cl)cc2)n1CC1CCCO1` (stereo unspecified), the outcome was inactive.
Regarding `O=C(CN1CCN(S(=O)(=O)c2ccc(Br)cc2)CC1)Nc1ccc2c(c1)OCCO2`, the outcome was inactive.
Take `Cc1cc(Cl)c(S(=O)(=O)Nc2ccc3c(c2)OCO3)cc1OCC(N)=O`: the outcome was inactive.
For the compound `C[C@@H]1CN([C@H](C)CO)C(=O)c2cccc(NC(=O)C3CCCCC3)c2O[C@@H]1CN(C)S(=O)(=O)c1ccc(Cl)cc1`, the result was inactive.
The entry for `Cc1ccc(C2C(=O)N(C3CCC(C)CC3)CC(=O)N2C2CCCC2)cc1` (stereo unspecified) is “inactive”; for `COc1cc(OC)cc(-c2nc(N)n[nH]2)c1` it is “inactive”.
As for `O=C(Nc1cccc(NC(=O)c2ccccc2F)c1)c1ccccc1`, the result was inactive.
On to `Cc1cccc(NC(=O)c2ccccc2C(=O)O)c1`, for which the outcome was inactive.
As for `C[C@H](CO)N1C[C@H](C)[C@@H](CN(C)C(=O)Nc2ccc(F)cc2)OCCCC[C@H](C)Oc2ccc(NC(=O)Cc3ccccc3)cc2C1=O`, the result was inactive.
The entry for `Cc1cccc(OCC(=O)Nc2cc(C)on2)c1` is “inactive”; for `Cc1cccc(-c2noc(Cc3ccc(Cl)cc3)n2)c1` it is “inactive”.
The result for `Cc1cc(C)cc(NC(=O)c2ccc(CSc3nnc(C)s3)cc2)c1` reads “inactive”.
The result for `Cc1ccc2nc(-c3ccccc3Cl)cc(C(=O)Nc3cc(C)on3)c2c1` reads “inactive”; that for `COc1ccc(NC(=O)Nc2ccc3c(c2)C(=O)N([C@@H](C)CO)C[C@@H](C)[C@@H](CN(C)Cc2ccc(C(F)(F)F)cc2)OCCCC[C@H](C)O3)cc1`, “inactive”; that for `CCOc1ccc(-c2nc(CSCC(=O)NCCN3CCOCC3)c(C)o2)cc1`, “inactive”.
For the compound `COc1ccc(NC(=O)Nc2cccc3c2O[C@@H](CN(C)C(=O)Nc2cccc4ccccc24)[C@H](C)CN([C@H](C)CO)C3=O)cc1`, the result was inactive.
For `Cn1ccnc1SCC(=O)Nc1ccccc1`, the outcome was inactive.
With `Cc1cc(=O)[nH]c(Nc2c(C)n(C)n(-c3ccccc3)c2=O)n1`, the result was inactive.
The result for `O=C(Cc1cccs1)Nc1nnc(Cc2ccccc2)s1` reads “inactive”; that for `CCOC(=O)c1cnn(-c2ccccc2)c1-n1cccc1`, “inactive”; that for `CC(=O)O[C@@H]1[C@H]2[C@@H](C[C@@H](C)[C@@H]3C=CC(=O)[C@@]13C)OC(=O)[C@@H]2C`, “inactive”.
The entry for `COc1ccc(S(=O)(=O)NC(CC(=O)NCc2ccc3c(c2)OCO3)c2ccco2)cc1` (stereo unspecified) is “inactive”.
The entry for `COc1ccc(S(=O)(=O)NCCC(=O)NCc2ccccc2)cc1` is “inactive”; for `O=C(Nc1ncn[nH]1)c1c(Cl)ccc(Cl)c1Cl` it is “inactive”; for `CCCS(=O)(=O)N1CCCC(C(=O)NCCN2CCC(Cc3ccccc3)CC2)C1` (stereo unspecified) it is “inactive”.
On to `CCOC(=O)CC(=O)CSc1ncc(C(=O)OCC)c(N)n1`, for which the result was inactive.
The result for `CC(=O)N(C)c1ccc(NC(=O)Cc2cccc3ccccc23)cc1` reads “inactive”; that for `C[C@H]1CN([C@@H](C)CO)C(=O)c2cccc(NS(=O)(=O)c3ccc(Cl)cc3)c2O[C@H]1CN(C)Cc1ccc(-c2ccccc2)cc1`, “inactive”; that for `COc1ccc(OCC(O)CN2C(=O)NC(C)(C)C2=O)cc1` (stereo unspecified), “inactive”.
In the case of `CN(C)CCCNc1ncnc2c1cnn2Cc1ccccc1Cl`, the outcome was inactive.
The entry for `CNC(=O)Cn1ncc2c(C)n(Cc3ccc(C)cc3)c(C)c2c1=O` is “inactive”; for `Cc1ccc(CC(=O)c2ccc(Cl)cc2)cc1` it is “inactive”; for `COC(=O)c1cccc(OCC(O)Cn2ccnc2)c1` (stereo unspecified) it is “inactive”.
In the case of `C[C@H]1CN([C@@H](C)CO)C(=O)Cc2cc(NS(=O)(=O)c3ccc(F)cc3)ccc2O[C@@H]1CN(C)Cc1ccc2c(c1)OCO2`, the result was inactive.
Regarding `C[C@H]1CN([C@@H](C)CO)C(=O)c2cccc(NC(=O)Nc3ccc4c(c3)OCO4)c2O[C@H]1CN(C)S(=O)(=O)c1ccc(Cl)cc1`, the outcome was inactive.
The entry for `C[C@@H]1CCCCO[C@@H](CN(C)CC2CCCCC2)[C@@H](C)CN([C@H](C)CO)C(=O)c2cc(NS(=O)(=O)c3ccc(F)cc3)ccc2O1` is “inactive”.
The entry for `Cc1ccc(C(=O)NNC(=O)C2CCN(Cc3ccc(Cl)c(Cl)c3)CC2)cc1` is “inactive”.
The result for `COc1ccc(CN(C)C[C@H]2Oc3ccc(NS(=O)(=O)c4ccc(F)cc4)cc3CC(=O)N([C@H](C)CO)C[C@H]2C)cc1` reads “inactive”; that for `C[C@@H]1CN([C@H](C)CO)C(=O)Cc2cc(NS(=O)(=O)c3ccc(Cl)cc3)ccc2O[C@H]1CN(C)Cc1ccc2c(c1)OCO2`, “inactive”.
As to `C[C@@H]1CN([C@H](C)CO)C(=O)Cc2cc(NS(=O)(=O)c3ccc(F)cc3)ccc2O[C@H]1CN(C)CC1CCCCC1`, the outcome was inactive.
For `C[C@H](CO)N1C[C@H](C)[C@@H](CN(C)CC2CCCCC2)Oc2ccc(NS(=O)(=O)c3ccc(Cl)cc3)cc2CC1=O`, the result was inactive.
Consider `C[C@@H]1CN([C@H](C)CO)C(=O)Cc2cc(NS(=O)(=O)c3ccc(Cl)cc3)ccc2O[C@@H]1CN(C)Cc1ccc(C(F)(F)F)cc1`, for which the outcome was inactive.
For `COc1ccc(S(=O)(=O)Nc2ccc3c(c2)CC(=O)N([C@@H](C)CO)C[C@H](C)[C@@H](CN(C)Cc2ccccc2)O3)cc1`, the outcome was inactive.
For `COc1ccc(S(=O)(=O)Nc2ccc3c(c2)C(=O)N([C@H](C)CO)C[C@@H](C)[C@H](CN(C)S(=O)(=O)c2ccc(F)cc2)OCCCC[C@@H](C)O3)cc1`, the result was inactive.
The result for `CCn1c(CSc2nc3ccccc3[nH]2)n[nH]c1=S` reads “inactive”.
As for `COc1ccc(S(=O)(=O)Nc2ccc3c(c2)CC(=O)N([C@@H](C)CO)C[C@@H](C)[C@H](CN(C)Cc2ccc(Oc4ccccc4)cc2)O3)cc1`, the result was inactive.
The result for `COc1cc(C)c(C(C)C)cc1S(=O)(=O)NCCCn1ccnc1` reads “inactive”; that for `COC(=O)c1sc(S(=O)(=O)Nc2ccc3cn[nH]c3c2)c(C(=O)OC)c1C`, “inactive”.
For `C[C@H](CO)N1C[C@H](C)[C@H](CN(C)S(=O)(=O)c2ccccc2)OCCCC[C@H](C)Oc2ccc(NS(C)(=O)=O)cc2C1=O`, the outcome was inactive.
The result for `COc1ccc(-n2c(SCC(=O)N3CCCCC3)nc(O)cc2=O)cc1` reads “inactive”.
The entry for `CCOC(=O)N1CCN(C(=O)C2CC(c3ccccc3OC)=NO2)CC1` (stereo unspecified) is “inactive”; for `COc1cc2oc3ccccc3c2cc1N(CC(=O)N1CCCCC1)S(=O)(=O)c1ccc(C)cc1` it is “inactive”.
As to `Cn1ncc(Cl)c1C(=O)Nc1cccnc1`, the result was inactive.
The entry for `O=C(O)C1CCCCC1C(=O)Nc1ccccn1` (stereo unspecified) is “inactive”; for `CCCCCCC(=O)N1CCN(c2cc3c(cc2F)c(=O)c(C(=O)O)cn3CC)CC1` it is “inactive”.
The result for `CC1CCN(C(=O)c2cc(F)c(F)cc2Cl)CC1` reads “inactive”; that for `CCOc1ccccc1Nc1nc(N)nc(Cl)c1CC`, “inactive”; that for `O=C(NCc1cccnc1)C1CC(=O)N(CCc2ccccc2)C1` (stereo unspecified), “inactive”.
The result for `CCOC(=O)N1CCN(c2c(N3CCN(c4cc(C)ccc4C)CC3)c(=O)c2=O)CC1` reads “inactive”.
Turning to `C[C@H]1CN([C@@H](C)CO)C(=O)c2cccc(NS(=O)(=O)c3cccs3)c2O[C@@H]1CN(C)Cc1ccc(Oc2ccccc2)cc1`, the result was inactive.
The entry for `C[C@H](CO)N1C[C@H](C)[C@@H](CN(C)Cc2ccc3c(c2)OCO3)Oc2ccc(NS(=O)(=O)c3ccc(F)cc3)cc2CC1=O` is “inactive”; for `COc1ccc(OC)c(CNC(=O)C2CCCN(c3nc4ccccc4o3)C2)c1` (stereo unspecified) it is “inactive”; for `CCCS(=O)(=O)N1CCCC(C(=O)N2CCN(c3ccccc3)CC2)C1` (stereo unspecified) it is “inactive”.
The entry for `CN(C)c1nc(Oc2ccc(C(=O)OCC(=O)Nc3ccccc3)cc2)nc(N(C)C)n1` is “inactive”; for `COc1ccc(C#Cc2ccc3c(c2)O[C@H](CN(C)C(=O)Nc2cccc(OC)c2)[C@@H](C)CN([C@H](C)CO)S3(=O)=O)cc1` it is “inactive”; for `C[C@H](CO)N1C[C@H](C)[C@H](CN(C)C(=O)Cc2ccccc2)OCCCC[C@H](C)Oc2ccc(NC(=O)Nc3ccc(C(F)(F)F)cc3)cc2C1=O` it is “inactive”.
With `Cc1csc2nc(CNC(=O)c3cccc(C(F)(F)F)c3)cn12`, the outcome was inactive.
The result for `O=C(NCC(=O)N(Cc1cccs1)C(C(=O)NC1CCCCC1)c1cccnc1)c1ccco1` (stereo unspecified) reads “inactive”; that for `O=C(Nc1ccccc1Cl)N1C[C@H]2[C@@H](c3ccccc31)[C@@H](CO)N2Cc1ccccc1`, “inactive”; that for `COc1ccc(N2C(=O)CSC23C(=O)Nc2ccccc23)cc1` (stereo unspecified), “inactive”.
The result for `C[C@@H]1CCCCO[C@H](CN(C)S(=O)(=O)c2ccc(Cl)cc2)[C@H](C)CN([C@H](C)CO)C(=O)c2cc(NS(C)(=O)=O)ccc2O1` reads “inactive”.
The result for `C[C@H](CO)N1C[C@H](C)[C@@H](CN(C)Cc2ccc(C(F)(F)F)cc2)Oc2ccc(NC(=O)C3CCCCC3)cc2CC1=O` reads “inactive”; that for `CC(C)(C)n1nnnc1C(c1cccnc1)N1CCN(c2ccccc2F)CC1` (stereo unspecified), “inactive”.
Consider `N#Cc1ccc(C(=O)NCC(c2ccco2)N2CCCCC2)cc1` (stereo unspecified), for which the result was inactive.
Consider `CCOC(=O)c1sc(NCC2CCCO2)nc1C` (stereo unspecified), for which the outcome was inactive.
The entry for `Cc1noc(C)c1S(=O)(=O)Nc1cccc2c1O[C@@H](CN(C)S(C)(=O)=O)[C@@H](C)CN([C@H](C)CO)C2=O` is “inactive”; for `C[C@@H]1CN([C@@H](C)CO)C(=O)c2cccc(NC(=O)c3ccc(-c4nccs4)cc3)c2O[C@@H]1CN(C)Cc1ccc(C(F)(F)F)cc1` it is “inactive”.
The entry for `COc1cc(OC)cc(C(=O)NCc2cccnc2)c1` is “inactive”; for `CC(C)(C)C(=O)Nc1ccc(C(=O)NCc2cccnc2)cc1` it is “inactive”; for `CCOC(=O)c1nnc(-c2ccc(C)cc2)nc1Sc1ccc(Cl)cc1` it is “inactive”.
The result for `COc1cnc(N(C)C)nc1Sc1ccc(Cl)cc1` reads “inactive”.
